# ChEMBL document CHEMBL4513135, “CO-ADD screening of IQOG CSIS (Spain) compounds”
# Measured potencies and affinities stand elsewhere.
# System: Klebsiella pneumoniae
# Details: Concentration 32 ug.mL-1; ASSAY_TEST Inhibition of Bacterial Growth; detection method Absorption (OD600); MEDIA CAMHB; plate type 384well; NBS; CORNING #3640; time 18 hr
row,Compound,Inhibition [%]
1,C#CCNc1nc(NC2CCN(Cc3ccccc3)CC2)c(C#N)cc1C#N.Cl,-9.27
2,C#CCn1c(N)c(C#N)c2cc(O)ccc21,10.3
3,COc1ccc2cc(C=O)c(Cl)nc2c1,1.14
4,COc1cc(C2C(C#N)=C(N)Oc3ccc4ccccc4c32)ccc1O (stereo not drawn),5.47
5,CCOC(=O)C1=C(C)OC(N)=C(C#N)C1c1ccccc1OC (stereo not drawn),15.52
6,COc1ccc(C=C2N=C(c3ccccc3)OC2=O)cc1,13.35
7,Cl.ClCCCCCN1CCCCC1,6.55
8,CNC(=O)c1cc2cc(OC)ccc2[nH]1,17.99
9,CCOC(=O)c1c(C)nc(NC2CCN(Cc3ccccc3)CC2)c(C#N)c1-c1ccccc1,11.42
10,NNC(=O)c1c[nH]c2ccc(OCc3ccccc3)cc12,3.4
11,CN(C)c1nc(N)c(C#N)cc1C#N,27.85
12,CCOC(=O)c1c(C)[nH]c(=O)c(C#N)c1-c1ccccc1,10.06
13,N#Cc1c(Cl)nc(Sc2ccccc2)c(C#N)c1-c1ccccc1,-3.62
14,CCOC(=O)c1c(C)nc(/N=N/c2nc(C)c(C(=O)OCC)c(-c3ccccc3)c2C#N)c(C#N)c1-c1ccccc1,0.93
15,Cn1ccnc1C1C2=C(CC(C)(C)CC2=O)Oc2nc3c(c(N)c21)CCC3 (stereo not drawn),9.18
16,CCOC(=O)C1=C(C)NC(N)=C(C#N)C1c1ccc(OC)cc1 (stereo not drawn),13.36
17,CCOC(=O)c1c(C)nc2nc3c(c(N)c2c1-c1ccccc1OC)CCCCC3,0.86
18,CC(=O)Oc1ccc(C=C2N=C(c3ccccc3)OC2=O)cc1,-12.75
